Source: the supplement of paper PMC10849652
The full data set covers some 8,800 targets. This sample favours those with a hit. About 0.5% of all pairs of compound and target were hits.

Tests used:
Experiment in all cases: log2 fold change, soluble protein after heating vs DMSO (PISA); higher = thermal stabilisation; K562 lysate, 10 uM; active = over 0.2 and 3.5 SD of the protein, either way, in both replicates (recomputed)
nilotinib = compound: Cc1cn(-c2cc(NC(=O)c3ccc(C)c(Nc4nccc(-c5cccnc5)n4)c3)cc(C(F)(F)F)c2)cn1 [nilotinib]
Summary of the method: (§1)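 K562 pellets were dounce-homogenised in PBS pH 7.4 with 1 mM MgCl2, and the crude extract at 1 mg/mL protein was treated with 10 μM compound for 30 min. Aliquots were heated for 3 min across 48°C-58°C, pooled, and brought to 0.5% NP-40 at 4°C; soluble protein was the supernatant after 21,000xg for 90 min. Soluble protein was quantified by TMTpro 16plex LC-MS/MS with channel sums equalised, and reported as log2 fold change in thermal stability against DMSO controls, with values from duplicates.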

[1] = compound: Cc1nc(Nc2n[nH]c3c2CN(C(=O)N[C@H](CN(C)C)c2ccccc2)C3(C)C)c2sccc2n1
Summary of the method: as §1

dasatinib = compound: Cc1nc(Nc2ncc(C(=O)Nc3c(C)cccc3Cl)s2)cc(N2CCN(CCO)CC2)n1 [dasatinib]
Summary of the method: as §1

[2] = compound: Cc1ncc(-c2ccnc(Nc3ccc(S(C)(=O)=O)cc3)n2)n1C(C)C
Summary of the method: as §1

[3] = compound: Cn1cc(-c2ccc3c(c2)CCN3C(=O)Cc2cccc(C(F)(F)F)c2)c2c(N)ncnc21
Summary of the method: as §1

quisinostat = compound: Cn1cc(CNCC2CCN(c3ncc(C(=O)NO)cn3)CC2)c2ccccc21 [quisinostat]
Summary of the method: as §1

tipifarnib = compound: Cn1cncc1[C@@](N)(c1ccc(Cl)cc1)c1ccc2c(c1)c(-c1cccc(Cl)c1)cc(=O)n2C [tipifarnib]
Summary of the method: as §1

[4] = compound: NC(=O)Nc1cc(-c2cccc(F)c2)sc1C(=O)N[C@H]1CCCNC1
Summary of the method: as §1

[5] = compound: NC(=O)c1cnc(N[C@@H]2CCCC[C@@H]2N)nc1Nc1cccc(-n2nccn2)c1
Summary of the method: as §1

[6] = compound: NC1(c2ccc(-c3nc4ccn5c(=O)[nH]nc5c4cc3-c3ccccc3)cc2)CCC1
Summary of the method: as §1

[7] = compound: NCC(=O)Nc1ccc(-n2nc(C(F)(F)F)cc2-c2ccc3c(ccc4ccccc43)c2)cc1
Summary of the method: as §1

vorinostat = compound: O=C(CCCCCCC(=O)Nc1ccccc1)NO [vorinostat]
Summary of the method: as §1

silmitasertib = compound: O=C(O)c1ccc2c(c1)nc(Nc1cccc(Cl)c1)c1ccncc12 [silmitasertib]
Summary of the method: as §1

[8] = compound: O=C1NC(=O)C(c2cnc3ccccn23)=C1c1cn2c3c(cc(F)cc13)CN(C(=O)N1CCCCC1)CC2
Summary of the method: as §1

entospletinib = compound: c1cn2cc(-c3ccc4cn[nH]c4c3)nc(Nc3ccc(N4CCOCC4)cc3)c2n1 [entospletinib]
Summary of the method: as §1

Chain of UniProt P83916 (P83916 whole entry, looked up): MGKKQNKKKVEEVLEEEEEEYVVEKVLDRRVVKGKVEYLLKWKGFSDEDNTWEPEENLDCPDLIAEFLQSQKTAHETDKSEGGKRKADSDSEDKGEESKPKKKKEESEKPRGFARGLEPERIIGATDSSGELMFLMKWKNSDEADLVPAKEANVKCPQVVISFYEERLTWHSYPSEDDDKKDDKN
Chain of UniProt Q8ND76 (Q8ND76 whole entry, looked up): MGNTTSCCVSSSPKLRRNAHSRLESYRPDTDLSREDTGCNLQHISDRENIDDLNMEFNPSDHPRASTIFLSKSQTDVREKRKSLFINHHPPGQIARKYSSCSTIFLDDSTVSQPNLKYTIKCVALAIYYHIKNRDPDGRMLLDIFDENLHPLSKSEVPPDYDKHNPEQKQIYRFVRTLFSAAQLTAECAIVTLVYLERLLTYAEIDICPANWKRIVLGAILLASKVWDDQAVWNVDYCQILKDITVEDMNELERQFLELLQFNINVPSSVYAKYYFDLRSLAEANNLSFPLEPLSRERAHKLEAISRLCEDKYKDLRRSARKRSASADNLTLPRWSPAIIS
Chain of UniProt Q9H257 (Q9H257 whole entry, looked up): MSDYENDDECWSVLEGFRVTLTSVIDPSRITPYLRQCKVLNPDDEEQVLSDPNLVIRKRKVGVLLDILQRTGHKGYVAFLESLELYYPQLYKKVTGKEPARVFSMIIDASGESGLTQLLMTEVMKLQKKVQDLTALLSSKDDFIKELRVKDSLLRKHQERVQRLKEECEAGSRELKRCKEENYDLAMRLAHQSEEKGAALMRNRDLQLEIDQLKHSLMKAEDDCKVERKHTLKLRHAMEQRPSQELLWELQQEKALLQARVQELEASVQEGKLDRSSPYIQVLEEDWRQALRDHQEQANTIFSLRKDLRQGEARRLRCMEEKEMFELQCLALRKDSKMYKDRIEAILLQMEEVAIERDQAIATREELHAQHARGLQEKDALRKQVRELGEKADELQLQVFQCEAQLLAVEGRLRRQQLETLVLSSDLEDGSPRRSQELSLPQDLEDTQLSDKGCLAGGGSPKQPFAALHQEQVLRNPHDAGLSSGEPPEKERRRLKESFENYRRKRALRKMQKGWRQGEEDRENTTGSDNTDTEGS
Chain of UniProt Q9NQS1 (Q9NQS1 whole entry, looked up): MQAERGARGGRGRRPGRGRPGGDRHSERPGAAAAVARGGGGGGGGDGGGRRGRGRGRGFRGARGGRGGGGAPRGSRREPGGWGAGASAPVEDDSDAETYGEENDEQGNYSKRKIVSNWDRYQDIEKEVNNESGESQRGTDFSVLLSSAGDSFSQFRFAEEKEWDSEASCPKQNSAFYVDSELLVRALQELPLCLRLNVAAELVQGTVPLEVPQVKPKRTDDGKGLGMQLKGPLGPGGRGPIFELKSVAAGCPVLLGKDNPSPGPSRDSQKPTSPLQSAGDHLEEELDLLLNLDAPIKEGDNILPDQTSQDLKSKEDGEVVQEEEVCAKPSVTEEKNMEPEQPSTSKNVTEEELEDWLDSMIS
Chain of UniProt Q8N163 (Q8N163 whole entry, looked up): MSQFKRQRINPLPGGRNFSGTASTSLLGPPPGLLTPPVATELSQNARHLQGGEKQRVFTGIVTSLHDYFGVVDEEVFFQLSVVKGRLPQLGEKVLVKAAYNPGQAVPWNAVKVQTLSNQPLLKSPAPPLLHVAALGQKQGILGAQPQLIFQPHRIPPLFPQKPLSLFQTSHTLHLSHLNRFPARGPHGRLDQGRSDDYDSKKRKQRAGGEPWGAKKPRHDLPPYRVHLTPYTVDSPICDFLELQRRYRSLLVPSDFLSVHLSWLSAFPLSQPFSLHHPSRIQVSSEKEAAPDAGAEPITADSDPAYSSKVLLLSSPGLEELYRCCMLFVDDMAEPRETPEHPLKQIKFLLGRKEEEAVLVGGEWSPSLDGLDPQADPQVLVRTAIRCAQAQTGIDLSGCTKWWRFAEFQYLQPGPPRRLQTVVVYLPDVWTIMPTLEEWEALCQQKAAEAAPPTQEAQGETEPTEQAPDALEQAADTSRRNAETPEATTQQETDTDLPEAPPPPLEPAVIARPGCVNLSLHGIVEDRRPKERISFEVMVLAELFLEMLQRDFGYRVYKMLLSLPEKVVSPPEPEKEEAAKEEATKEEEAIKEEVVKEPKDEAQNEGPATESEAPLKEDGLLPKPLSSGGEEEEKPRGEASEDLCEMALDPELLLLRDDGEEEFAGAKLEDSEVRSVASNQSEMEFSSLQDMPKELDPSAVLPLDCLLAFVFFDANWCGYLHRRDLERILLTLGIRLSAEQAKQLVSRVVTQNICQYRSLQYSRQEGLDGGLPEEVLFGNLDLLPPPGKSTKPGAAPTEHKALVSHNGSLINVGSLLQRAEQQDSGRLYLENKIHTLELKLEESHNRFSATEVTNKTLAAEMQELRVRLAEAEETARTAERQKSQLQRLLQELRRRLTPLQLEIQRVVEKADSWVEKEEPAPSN
Chain of UniProt P42574 (P42574 whole entry, looked up): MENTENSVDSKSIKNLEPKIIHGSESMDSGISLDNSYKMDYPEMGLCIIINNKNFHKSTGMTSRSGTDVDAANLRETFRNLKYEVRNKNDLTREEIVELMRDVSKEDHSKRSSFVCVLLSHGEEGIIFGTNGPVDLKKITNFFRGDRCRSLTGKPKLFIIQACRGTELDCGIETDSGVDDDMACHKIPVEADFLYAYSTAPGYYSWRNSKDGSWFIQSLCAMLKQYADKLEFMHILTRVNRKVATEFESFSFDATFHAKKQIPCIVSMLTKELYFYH
Chain of UniProt Q9Y487 (Q9Y487 whole entry, looked up): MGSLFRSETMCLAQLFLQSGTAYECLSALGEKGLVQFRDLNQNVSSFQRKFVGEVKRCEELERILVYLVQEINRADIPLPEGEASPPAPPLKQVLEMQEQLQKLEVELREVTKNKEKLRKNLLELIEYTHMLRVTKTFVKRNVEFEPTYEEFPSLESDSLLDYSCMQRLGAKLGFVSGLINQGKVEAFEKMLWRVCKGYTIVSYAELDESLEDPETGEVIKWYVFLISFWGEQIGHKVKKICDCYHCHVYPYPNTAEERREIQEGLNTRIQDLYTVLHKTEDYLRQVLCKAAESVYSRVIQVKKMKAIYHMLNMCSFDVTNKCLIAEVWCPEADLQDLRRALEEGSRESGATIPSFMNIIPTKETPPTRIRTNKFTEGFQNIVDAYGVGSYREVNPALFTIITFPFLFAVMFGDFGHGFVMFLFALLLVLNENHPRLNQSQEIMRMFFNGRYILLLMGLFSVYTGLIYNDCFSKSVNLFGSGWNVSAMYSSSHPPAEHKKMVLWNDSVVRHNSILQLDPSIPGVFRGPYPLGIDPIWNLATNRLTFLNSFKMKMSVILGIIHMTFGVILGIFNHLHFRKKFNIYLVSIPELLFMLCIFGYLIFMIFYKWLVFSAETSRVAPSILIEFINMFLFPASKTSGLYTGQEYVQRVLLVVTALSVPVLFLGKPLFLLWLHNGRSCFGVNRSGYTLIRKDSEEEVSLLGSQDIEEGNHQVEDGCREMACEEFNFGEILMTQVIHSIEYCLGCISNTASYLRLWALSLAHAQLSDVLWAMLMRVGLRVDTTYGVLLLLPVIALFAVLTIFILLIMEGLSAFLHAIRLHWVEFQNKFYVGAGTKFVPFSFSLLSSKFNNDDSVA
Chain of UniProt P27824 (P27824 whole entry, looked up): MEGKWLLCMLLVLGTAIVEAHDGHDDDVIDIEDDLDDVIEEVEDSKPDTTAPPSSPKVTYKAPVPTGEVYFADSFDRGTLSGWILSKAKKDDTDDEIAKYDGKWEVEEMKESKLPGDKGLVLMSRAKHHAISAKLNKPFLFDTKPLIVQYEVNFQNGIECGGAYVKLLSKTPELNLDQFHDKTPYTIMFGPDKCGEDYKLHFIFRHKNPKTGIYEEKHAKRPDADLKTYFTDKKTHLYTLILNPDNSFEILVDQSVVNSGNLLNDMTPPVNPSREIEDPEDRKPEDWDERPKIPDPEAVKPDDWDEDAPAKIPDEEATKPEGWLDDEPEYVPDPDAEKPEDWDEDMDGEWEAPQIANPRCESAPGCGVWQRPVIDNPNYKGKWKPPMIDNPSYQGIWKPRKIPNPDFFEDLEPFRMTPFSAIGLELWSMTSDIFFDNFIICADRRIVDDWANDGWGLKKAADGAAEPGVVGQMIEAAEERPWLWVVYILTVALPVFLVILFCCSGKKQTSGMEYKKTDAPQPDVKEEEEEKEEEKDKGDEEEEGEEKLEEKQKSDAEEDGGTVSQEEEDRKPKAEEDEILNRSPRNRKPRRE
Chain of UniProt Q92879 (Q92879 whole entry, looked up): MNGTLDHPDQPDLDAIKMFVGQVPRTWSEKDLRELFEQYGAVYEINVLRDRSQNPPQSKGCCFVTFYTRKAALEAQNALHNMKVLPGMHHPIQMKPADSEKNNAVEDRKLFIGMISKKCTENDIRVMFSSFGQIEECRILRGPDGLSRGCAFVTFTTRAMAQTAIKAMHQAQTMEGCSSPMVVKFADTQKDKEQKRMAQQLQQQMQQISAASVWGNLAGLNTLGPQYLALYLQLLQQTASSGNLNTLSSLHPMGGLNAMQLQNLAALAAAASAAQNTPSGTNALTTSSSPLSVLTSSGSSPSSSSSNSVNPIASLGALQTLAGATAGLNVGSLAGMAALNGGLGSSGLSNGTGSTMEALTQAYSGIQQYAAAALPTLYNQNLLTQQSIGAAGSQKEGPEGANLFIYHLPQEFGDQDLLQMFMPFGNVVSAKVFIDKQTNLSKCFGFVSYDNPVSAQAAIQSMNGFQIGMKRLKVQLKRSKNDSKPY
Chain of UniProt Q12981 (Q12981 whole entry, looked up): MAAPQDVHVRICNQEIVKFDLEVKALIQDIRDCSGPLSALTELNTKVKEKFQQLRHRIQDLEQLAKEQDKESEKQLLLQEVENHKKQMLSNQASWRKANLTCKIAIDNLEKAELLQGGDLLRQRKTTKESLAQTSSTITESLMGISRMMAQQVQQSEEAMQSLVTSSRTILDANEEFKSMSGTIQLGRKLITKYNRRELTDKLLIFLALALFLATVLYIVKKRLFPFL
Chain of UniProt Q9Y2V2 (Q9Y2V2 whole entry, looked up): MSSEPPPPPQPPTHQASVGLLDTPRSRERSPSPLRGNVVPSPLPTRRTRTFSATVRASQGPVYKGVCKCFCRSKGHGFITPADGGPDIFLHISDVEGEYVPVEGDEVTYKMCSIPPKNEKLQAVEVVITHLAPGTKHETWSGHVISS

Target	log2 fold change (nilotinib)	log2 fold change [1]	log2 fold change (dasatinib)	log2 fold change [2]	log2 fold change [3]	log2 fold change (quisinostat)	log2 fold change (tipifarnib)	log2 fold change [4]	log2 fold change [5]	log2 fold change [6]	log2 fold change [7]	log2 fold change (vorinostat)	log2 fold change (silmitasertib)	log2 fold change [8]	log2 fold change (entospletinib)
CASP3 (UniProt P42574)	0.032 (inactive)	-0.024 (inactive)	0.053 (inactive)	0.023 (inactive)	0.008 (inactive)	-0.029 (inactive)	-0.033 (inactive)	0 (inactive)	-0.01 (inactive)	0.022 (inactive)	-0.031 (inactive)	0.058 (inactive)	-0.02 (inactive)	0.007 (inactive)	-0.027 (inactive)
CELF1 isoform 4 (UniProt Q92879)	-0.022 (inactive)	0.042 (inactive)	-0.025 (inactive)	0 (inactive)	0 (inactive)	0.021 (inactive)	-0.013 (inactive)	0.037 (inactive)	0.033 (inactive)	0.067 (inactive)	0.065 (inactive)	-0.347 (active)	0.019 (inactive)	0.022 (inactive)	0.013 (inactive)
CANX isoform 2 (UniProt P27824)	-0.006 (inactive)	0.008 (inactive)	0.012 (inactive)	-0.02 (inactive)	-0.02 (inactive)	-0.029 (inactive)	-0.064 (inactive)	-0.011 (inactive)	-0.004 (inactive)	-0.011 (inactive)	0.018 (inactive)	0.131 (inactive)	-0.004 (inactive)	-0.015 (inactive)	-0.004 (inactive)
CCNY (UniProt Q8ND76)	0.017 (inactive)	0.016 (inactive)	-0.021 (inactive)	0.05 (inactive)	0.065 (inactive)	-0.216 (inactive)	0.057 (inactive)	0.077 (inactive)	-0.022 (inactive)	0.025 (inactive)	0.076 (inactive)	-0.822 (active)	-0.018 (inactive)	-0.002 (inactive)	-0.074 (inactive)
ATR (UniProt Q13535)	-0.075 (inactive)	0.002 (inactive)	0.001 (inactive)	0.013 (inactive)	0.001 (inactive)	-0.219 (inactive)	-0.032 (inactive)	0.047 (inactive)	0.014 (inactive)	-0.085 (inactive)	0.044 (inactive)	-0.131 (inactive)	0.509 (active)	-0.01 (inactive)	0.046 (inactive)
ATP6V0A2 (UniProt Q9Y487)	0.034 (inactive)	-0.008 (inactive)	-0.028 (inactive)	0.027 (inactive)	0.003 (inactive)	-0.065 (inactive)	-0.033 (inactive)	-0.011 (inactive)	0.001 (inactive)	-0.001 (inactive)	-0.033 (inactive)	0.127 (inactive)	-0.016 (inactive)	-0.021 (inactive)	0.012 (inactive)
CBR1 (UniProt P16152)	0.046 (inactive)	0.046 (inactive)	0.1 (inactive)	0.076 (inactive)	-0.02 (inactive)	0.113 (inactive)	-0.001 (inactive)	-0.021 (inactive)	-0.02 (inactive)	0.016 (inactive)	-0.01 (inactive)	-0.377 (active)	-0.024 (inactive)	0.033 (inactive)	0.006 (inactive)
CARHSP1 (UniProt Q9Y2V2)	0.037 (inactive)	-0.037 (inactive)	0.017 (inactive)	-0.004 (inactive)	-0.04 (inactive)	-0.006 (inactive)	0.035 (inactive)	-0.034 (inactive)	-0.026 (inactive)	-0.001 (inactive)	0.045 (inactive)	0.052 (inactive)	-0.006 (inactive)	0.056 (inactive)	-0.049 (inactive)
CES2 isoform 4 (UniProt O00748)	-0.073 (inactive)	-0.115 (inactive)	0.065 (inactive)	0.098 (inactive)	-0.087 (inactive)	-0.042 (inactive)	0.05 (inactive)	-0.029 (inactive)	0.033 (inactive)	0.001 (inactive)	0.049 (inactive)	0.307 (inactive)	-0.093 (inactive)	0.177 (inactive)	-0.034 (inactive)
CCAR2 (UniProt Q8N163)	-0.001 (inactive)	-0.016 (inactive)	-0.069 (inactive)	-0.017 (inactive)	0.018 (inactive)	-0.033 (inactive)	-0.013 (inactive)	0.027 (inactive)	0.014 (inactive)	-0.007 (inactive)	0.01 (inactive)	-0.399 (active)	0.002 (inactive)	-0.02 (inactive)	0.02 (inactive)
CCNK isoform 4 (UniProt O75909)	0.011 (inactive)	-0.03 (inactive)	-0.051 (inactive)	-0.009 (inactive)	0.003 (inactive)	0.009 (inactive)	-0.004 (inactive)	-0.006 (inactive)	-0.005 (inactive)	-0.011 (inactive)	0.032 (inactive)	0.093 (inactive)	-0.007 (inactive)	-0.051 (inactive)	-0.002 (inactive)
CARD9 (UniProt Q9H257)	0.047 (inactive)	-0.037 (inactive)	-0.017 (inactive)	0.028 (inactive)	0 (inactive)	-0.032 (inactive)	-0.035 (inactive)	0.005 (inactive)	0.034 (inactive)	-0.007 (inactive)	0.008 (inactive)	-0.217 (active)	0.011 (inactive)	0.014 (inactive)	-0.038 (inactive)
CDK5RAP3 isoform 4 (UniProt Q96JB5)	0.003 (inactive)	-0.016 (inactive)	-0.067 (inactive)	0.006 (inactive)	0.045 (inactive)	-0.03 (inactive)	-0.043 (inactive)	0.023 (inactive)	0.026 (inactive)	-0.007 (inactive)	0.046 (inactive)	0.026 (inactive)	0.068 (inactive)	0 (inactive)	0.012 (inactive)
CBX1 (UniProt P83916)	0.006 (inactive)	-0.003 (inactive)	0.017 (inactive)	0 (inactive)	-0.027 (inactive)	-0.004 (inactive)	-0.008 (inactive)	-0.004 (inactive)	0.062 (inactive)	0.012 (inactive)	0.029 (inactive)	0.092 (inactive)	-0.046 (inactive)	-0.01 (inactive)	-0.018 (inactive)
AVEN (UniProt Q9NQS1)	-0.014 (inactive)	0.068 (inactive)	0.01 (inactive)	0.025 (inactive)	-0.08 (inactive)	-0.042 (inactive)	-0.188 (inactive)	0.038 (inactive)		0.154 (inactive)	-0.146 (inactive)	-0.738 (active)	-0.009 (inactive)	0.092 (inactive)	-0.161 (inactive)
C18orf25 isoform 2 (UniProt Q96B23)	-0.026 (inactive)	-0.115 (inactive)	-0.025 (inactive)	-0.291 (inactive)	-0.056 (inactive)		0.076 (inactive)		0.01 (inactive)	-0.071 (inactive)	-0.014 (inactive)	-0.034 (inactive)	-0.067 (inactive)		0.038 (inactive)
BNIP1 (UniProt Q12981)	-0.004 (inactive)	-0.037 (inactive)	-0.005 (inactive)	-0.028 (inactive)	-0.045 (inactive)	-0.014 (inactive)	-0.046 (inactive)	-0.034 (inactive)	-0.033 (inactive)	0.057 (inactive)	-0.013 (inactive)	-0.049 (inactive)	0.066 (inactive)	-0.026 (inactive)	-0.051 (inactive)
